High-throughput results: PubChem, several laboratories
Compounds with a hit are over-represented: about 1.9% of the library has one in this group of screens.
eIF4H FP inh: human eIF4H binding inhibitors, primary screen, translation initiation inhibitor project, biochemical, uHTS, fluorescence polarization; Eukaryotic translation initiation factor 4H (Homo sapiens), Q15056; 290,000 compounds, 0.94% hits; AID 2012, 2009; eIF4H fluorescence polarization binding assay; inhibition, % at 35 µM;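 also: calls also rest on retests at 20 µM and on dose response follow-up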
PERK inh: block of dimerizer-induced PERK translation repression, primary screen, PERK inhibitor project, CHO PERK-DD cells, SEAP luminescence, HTS. Eukaryotic translation initiation factor 2-alpha kinase 3 (Homo sapiens), Q9NZJ5. 220,000 compounds, 0.17% hits. CHO PERK-DD fusion, SEAP luminescence translation reporter. inhibition, % at 5.6 µM;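 active = inhibition above the mean inhibition of all tested compounds plus 3 SD, set separately per screening campaign, cut at about 2.9% in these data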;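 also: PERK kinase domain activated by AP20187 dimerizer at 100 nM; 0% = DMSO with dimerizer and 100% = rapamycin at 8.4 µM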
PABP1 MLLE inh: inhibitors of PABP1 MLLE–PAM2 peptide binding, primary screen, biochemical, fluorescence polarization, FITC-PAM2, GST-MLLE. Polyadenylate-binding protein 1 (Homo sapiens), P11940. 360,000 compounds, 0.36% hits. inhibition, % at 20 µM; in the data active = inhibition above about 35%, passing the limit was not always enough;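 also: plate controls were DMSO wells with GST-MLLE for no effect and wells lacking GST-MLLE protein for full effect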
GRK2 aptamer HTS: compounds blocking aptamer binding on GRK2 – biochemical, human GRK2, bead flow cytometry, HTS, primary screen. Beta-adrenergic receptor kinase 1 (Homo sapiens), P25098. AID 488847, 2010. inhibition of aptamer binding, % at 10 µM. FAM-aptamer displacement from GRK2. 330,000 compounds, 0.59% hits;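 active = inhibition of aptamer binding above 40%, roughly 3 SD of noise, on plates passing a quality check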;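 also: median bead fluorescence of bound FAM aptamer so fluorescent compounds give negative values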
PABP FP inh: PABP poly(A) RNA binding inhibitors, primary screen, biochemical, fluorescence polarization, uHTS; Polyadenylate-binding protein 1 (Homo sapiens), P11940; AID 2014, 2009; inhibition, % at 35 µM; 290,000 compounds, 1% hits;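 also: calls also rest on retests at 20 µM and on dose response follow-up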
Starred values were filed as active, the others as inactive; ? = inconclusive; . = no result shown; + = active, no number. Unless noted, no rule for the calls is given here.

SMILES | eIF4H FP inh | PERK inh | PABP1 MLLE inh | GRK2 aptamer HTS | PABP FP inh
COc1cccc(C(C)NC(=O)c2ccncc2)c1 (stereo not drawn) | -1 | . | -18 | 0 | 10
O=C(Nc1ccccc1N1CCCC1)c1cc2ccccc2o1 | 9 | -1 | 41* | 0 | 17
Cc1ccc(C(=O)/C=C/C(=O)c2ccc(C)cc2)cc1 | . | 1 | 1 | 2 | 87*
CCN(c1ccc(NC(=O)COC(=O)CCc2cc(OC)c(OC)c(OC)c2)cc1)C(C)C | -5 | 1 | -6 | . | 13
CC(O)/C=C/c1ccc2ccccc2n1 (stereo not drawn) | 1 | 0 | 38* | 1 | -7
O=C(NC(=S)NCCC1=CCCCC1)c1ccccc1Br | 8 | 1 | 45* | 0 | 13
CCc1ccc(NC(=O)CCc2c(C)nn(-c3ccc(N4CCCCC4)nn3)c2C)cc1 | -15 | . | -5 | 1 | 10
CCOC(=O)c1cc2c(=O)n3cccc(C)c3nc2n(C)c1=N | 96* | 0 | . | . | 62*
COC(=O)c1ccc(CN2CCCC(CO)(Cc3ccc(F)cc3F)C2)cc1 (stereo not drawn) | 0 | . | 4 | 0 | -12
CC1=CC(=C2N=C(c3ccccc3)OC2=O)C=C(C)O1 | ? | 2.9* | -120 | 0 | ?
NC(N)=NC(=S)Nc1ccc(Cl)cc1 | -5 | 0 | 45* | 0 | 4
CCC(=O)/C=C1/Sc2ccccc2N1CC | -2 | 0 | 20 | 1 | 21
S=c1[nH]nc(-c2ccccc2Cl)n1/N=C/C=C/c1ccco1 | 92* | 0 | -12 | 0 | 49*
COC(=O)c1ccc(NC(c2ccc(Cl)cc2)P(=O)(OC)OC)cc1 (stereo not drawn) | 80* | 0 | -3 | 3 | 1.6*
CCOc1ccccc1N1CCN(C(=O)c2ccccc2OCc2c(C)noc2C)CC1 | . | . | -5 | 0 | .
O=C(Nc1ccc(N2CCOCC2)cc1)c1ccc(Cl)c(S(=O)(=O)N2CCCCC2)c1 | . | . | 4 | 0 | .
O=[N+]([O-])c1cccc(C(=S)N2CCN(c3ccc(F)cc3)CC2)c1 | 3 | 0 | 76* | 0 | 6
Cc1ccccc1N=C(N)Nc1ccccc1C | . | . | 58* | 0 | .
CC(C)Cc1cc(C(=O)NCc2cccnc2)no1 | 1 | 1 | 1 | 0 | 0
Cc1cc(NC(=O)COc2ccccc2C(N)=O)no1 | . | . | -46 | 1 | .
CCO/C(=C/c1sc2ccc(OC)cc2[n+]1CCCS(=O)(=O)[O-])CC | -4 | 0 | 27 | 0 | 16
COc1cc(CNC(C)C23CC4CC(CC(C4)C2)C3)cc(OC)c1OC (stereo not drawn) | 0 | . | 6 | 2 | -3
COCCOC(=O)c1c(NC(=O)COC(=O)Cc2cccc(OC)c2)sc(C(N)=O)c1C | -2 | . | -7 | 83* | 11
COC(=O)c1cc(C(=O)OC)cc(-n2c(C)cc(C(=O)CC#N)c2C)c1 | 59* | 0 | -3 | 1 | 87*
COCCN1C=C2C(=O)C(C)(OC(=O)CCC(=O)OC)C(=O)C(Br)=C2C=C1c1ccc(OC)cc1 (stereo not drawn) | . | . | 15 | 7 | .
SMILES | eIF4H FP inh | PERK inh | PABP1 MLLE inh | GRK2 aptamer HTS | PABP FP inh
C/C(=N\NC(=O)c1ccccc1O)c1ccc(NC(=O)c2ccccc2)cc1 | 0 | . | -4 | 0 | 3
Cc1cc(=O)[nH]c(SCC(=O)Nc2ccc(S(N)(=O)=O)cc2)n1 | 63* | 1 | 21 | 17 | +
NC(=O)c1sc2nnc(-c3ccccc3)c(-c3ccccc3)c2c1N | 0 | -1 | -72 | 1 | 18
O=C1C=CC(=Nc2ccc3c(c2)C(=O)c2ccccc2-3)O1 | . | . | -1 | . | .
CC1CCC2(CC1)NC(=O)N(CC(=O)N1CCN(S(=O)(=O)c3ccccc3)CC1)C2=O (stereo not drawn) | 2 | 0 | -3 | 0 | -3
COC(=O)c1ccc(CNC(=O)c2c3c(nc4ccccc24)CCN(Cc2ccccc2)C3)cc1 | 87* | -1 | -20 | 0 | +
COCOCCn1cc(CN2CCS(=O)(=O)N(Cc3ccc(-c4ccccc4)cc3)C(C(C)C)C2=O)nn1 (stereo not drawn) | . | . | -3 | . | .
O=C(CSc1cccc[n+]1[O-])NN(c1ccccc1)c1ccccc1 | 1 | 0 | 6 | 0 | 10
COCCSc1nnc(-c2cccc(C#N)c2)n1C | -6 | 3.3* | 0 | 0 | 4
Cc1ccc(OCC(O)CN2CC3(C)CC2CC(C)(C)C3)cc1 (stereo not drawn) | 13* | 0 | 4 | 0 | 52*
CC1(C)C2CCC(CN)C1C2 (stereo not drawn) | . | . | 9 | . | .
O=S1(=O)C[C@@H]2N=C(N/N=C/c3ccccc3)S[C@@H]2C1 | -1 | 1 | 12 | 0 | 1
C=C(C)C(=O)N1CC2(CC(c3cccc(NC(=O)/C=C\C=C/C)c3)=NO2)C[C@H]1C(N)=O (stereo partly drawn) | -9 | . | 17 | 2 | -1
CCOC(=O)C1(C)CCCCN1C(=O)c1cccc(Cl)c1 (stereo not drawn) | . | . | -6 | . | .
C=CCN=C(CC)C1=C(O)CCCC1=O | 10 | 1 | 6 | 4 | 21
COC(=O)C(Cc1cnc(Cl)s1)(C(=O)OC)c1ccccc1[N+](=O)[O-] | 0 | 1 | -12 | 3 | -4
Cc1cc(O)c2c(c1O)C(=O)[C@]13C(=C2O)C(=O)[C@@H]2[C@@H](O)[C@H]1[C@@H]1[C@H](O)[C@H]3C(=O)C3=C(O)c4c(O)cc(C)c(O)c4C(=O)[C@]312 | . | . | 14 | 72* | .
CN1C=CC2=C(C#N)C(N)C(C#N)(C#N)[C@H](c3ccccc3)[C@H]2C1 (stereo partly drawn) | ? | 0 | 48* | 2 | 14
CC(C)c1cc(C(=O)N2CCCC(C(=O)c3ccc4ccccc4c3)C2)on1 (stereo not drawn) | -7 | 2.9* | 9 | 0 | -1
CN(C)S(=O)(=O)c1ccc(Cl)c(NC(=O)COC(=O)/C=C/c2ccco2)c1 | 10 | 1 | -28 | 13 | 72*
Cc1ccc(N(C(=O)Nc2ccccc2)C2=NCCC2)cc1 | 88* | 0 | 10 | 1 | 54*
CCCCOC(=O)C(C#N)c1nc2ccccc2nc1N1CCN(Cc2ccc3c(c2)OCO3)CC1 (stereo not drawn) | 54* | 1 | 1 | 2 | 85*
COc1ccc(CCn2c(O)cc3nn(-c4nc5ccccc5s4)c(=O)c-3c2C)cc1 | 68* | 0 | -57 | 1 | 64*
CC(C)C1Nc2ccc(S(N)(=O)=O)cc2C2C=CCC21 (stereo not drawn) | 24 | 2 | 2 | 1 | 22
NC(=S)N=Nc1c(O)[nH]c2ccc(F)cc12 | 9 | 0 | 48* | 0 | 4
O=C1Nc2ccc(F)cc2C12OCCO2 | -5 | . | 12 | 0 | 2
